# Hits are enriched below; roughly 10% of the tested compounds scored in any of these assays.
# Six1-Eya2 inh: Six1/Eya2 interaction inhibition | AlphaScreen GST-Six1/His-Eya2 binding, biochemical; hits give low values | activity change, % (test concentration not listed) | actives 0.56% (n = 360,000); in the data active means activity change below about -65%; inconclusive means mostly about -30% to -63%; further: on the % scale 0 is the no-effect control and ±100 the full control effect
#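 Homogeneous AlphaScreen proximity assay pairing GST-Six1 with His-tagged Eya2 (added as 5X mix: 250 nM and 500 nM) in 50 mM Tris pH 8.0, 300 mM NaCl, 1 mM TCEP. Glutathione donor and nickel acceptor beads; 1 h, 37 °C, dark.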
# JMJD2A Tudor: JMJD2A Tudor domain (human) inhibition. O75164. AlphaScreen JMJD2A-Tudor / H3K4me3 peptide binding. Potency, µM (top dose mostly 114 µM), for inactives: at the top dose activity change, negative = inhibition, most hits filed as inhibitors. actives 4.4% (n = 390,000); further: potency means the concentration at half of the fitted maximal effect; on the % scale 0 is the no-effect control and ±100 the full control effect; nearly all actives have a fitted effect of over 50% in size
# Target sequence (O75164 whole entry, looked up, the tested form may be a part): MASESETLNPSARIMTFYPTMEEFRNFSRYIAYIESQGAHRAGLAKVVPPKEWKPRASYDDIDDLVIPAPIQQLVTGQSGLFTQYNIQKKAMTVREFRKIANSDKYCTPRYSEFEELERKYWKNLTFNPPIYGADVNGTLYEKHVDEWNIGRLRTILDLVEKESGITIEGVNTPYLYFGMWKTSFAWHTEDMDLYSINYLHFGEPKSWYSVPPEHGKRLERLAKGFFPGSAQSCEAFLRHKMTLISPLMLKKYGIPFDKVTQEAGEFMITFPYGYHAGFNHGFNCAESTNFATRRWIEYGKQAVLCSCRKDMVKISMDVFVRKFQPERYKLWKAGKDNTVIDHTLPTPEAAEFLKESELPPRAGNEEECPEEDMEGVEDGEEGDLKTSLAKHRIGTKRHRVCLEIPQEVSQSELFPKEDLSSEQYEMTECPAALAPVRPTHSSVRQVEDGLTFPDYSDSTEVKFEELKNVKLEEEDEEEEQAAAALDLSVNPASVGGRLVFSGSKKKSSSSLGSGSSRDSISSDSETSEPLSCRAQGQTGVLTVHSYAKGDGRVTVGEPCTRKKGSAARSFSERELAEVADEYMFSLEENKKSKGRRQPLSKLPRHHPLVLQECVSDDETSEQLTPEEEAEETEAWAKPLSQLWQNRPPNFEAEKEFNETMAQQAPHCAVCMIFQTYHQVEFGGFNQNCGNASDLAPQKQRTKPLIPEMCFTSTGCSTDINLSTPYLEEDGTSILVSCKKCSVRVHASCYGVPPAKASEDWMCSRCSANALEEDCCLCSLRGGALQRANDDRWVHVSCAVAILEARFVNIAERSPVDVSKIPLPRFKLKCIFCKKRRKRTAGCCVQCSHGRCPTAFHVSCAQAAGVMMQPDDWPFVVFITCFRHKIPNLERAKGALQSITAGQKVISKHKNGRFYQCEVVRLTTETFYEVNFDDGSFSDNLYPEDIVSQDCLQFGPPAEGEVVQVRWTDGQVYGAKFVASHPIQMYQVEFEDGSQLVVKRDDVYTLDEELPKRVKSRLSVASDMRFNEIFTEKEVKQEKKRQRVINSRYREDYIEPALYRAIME
# G9a inh: G9a (human) methyltransferase inhibition | actives 8.8% (n = 350,000) | G9a H3K9 monomethylation, AlphaScreen, 2 h | Q96KQ7 | Potency, µM (highest dose often 102 µM), without a hit: at the top dose activity, negative = inhibition, most hits filed as inhibitors; further: potency means the concentration at half of the fitted maximal effect; on the % scale 0 is the no-effect control and ±100 the full control effect; nearly all actives have a fitted effect of over 75% in size
#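 Enzyme 20 nM + cpd, 15 min RT; add b-H3K9 pep 500 nM / SAM 20 uM; 2 h RT; anti-H3K9me1 Ab 0.5 ug/mL + SA donor / anti-rabbit acceptor beads 20 ug/mL each, 10 min; AlphaScreen read.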
# CtBP-E1A blk: inhibitors of CtBP/E1A interaction; actives 0.49% (n = 340,000); activity change, % (no concentration beside the values); AlphaScreen GST-E1A/His-CtBP binding, 1536-well; hits give low values; in the data active means activity change below about -65%; inconclusive means mostly about -30% to -63%; further: on the % scale 0 is the no-effect control and ±100 the full control effect
#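 Protein mix (5X: 125 nM each GST-E1A, His-CtBP) was incubated with pinned compound 2 h at 37 deg C in dark, in 50 mM Tris pH 8.0 buffer with 300 mM NaCl. Glutathione donor and nickel acceptor beads followed; AlphaScreen signal read after 1 h.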
# HP1b chromo inh: inhibitors of HP1-beta chromodomain binding to methylated histone tails | AlphaScreen HP1-beta / biotin-H3K9me3 peptide binding | Potency, µM (titrated, usually from 114 µM), inactives show at the top dose activity change, negative = inhibition, hits mostly inhibitors | actives 0.56% (n = 390,000) | AID 540317; further: potency means the concentration at half of the fitted maximal effect; nearly all actives have a fitted effect of over 70% in size
#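 AlphaScreen: HP1-beta (50 nM) preformed 30 min with biotin-H3(1-18)K9me3 peptide (50 nM) in PBS pH 7.4, 0.01% Tween-20. Compound added for 30 min at RT, then streptavidin donor/nickel chelate acceptor beads (10 ug/mL) for 30 min.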
# BAZ2B block: BAZ2B (human) inhibition; actives 4.4% (n = 360,000); AlphaScreen BAZ2B-H3K14Ac peptide displacement; Potency, µM (top dose mostly 114 µM), inactives show top-dose activity change, negative = inhibition, hits mostly inhibitors; AID 504333; further: potency means the concentration at half of the fitted maximal effect; on the % scale 0 is the no-effect control and ±100 the full control effect; nearly all actives have a fitted effect of over 60% in size
#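 Compounds, titrated to a top concentration of 110 uM, were incubated 30 min at room temperature with preformed BAZ2B/acetyl-K14 H3 peptide complex (50 nM each). Proximity signal was measured by AlphaScreen after 20 min with beads.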
# * marks the source's active call; other numbers are inactive results; ? = inconclusive; . = no result shown; ! = a repeat was not active; [ ] = another dose, or the depositor's remark. Unless noted, the call rests on the fitted dose curve; in most records, active means well fitted inhibition curve with a large enough effect; inconclusive means small, poorly fitted or top-dose-only effect; inactive means no such curve, though single readings can be large or run the other way.
SMILES,Six1-Eya2 inh,JMJD2A Tudor,G9a inh,CtBP-E1A blk,HP1b chromo inh,BAZ2B block
COc1ccc(Cl)cc1NC(=O)c1c(NCc2sccc2C)sc2c1CCCC2,.,50.1µM*,2.82µM*,.,?,44.7µM*
CN(C)S(=O)(=O)c1cccc(NC(=S)NCCCn2ccnc2)c1,-1.5,-4.1%[57.1 µM],-0.7%,0.0,14.3%,79.4µM*
CCn1c(COc2c(C)cccc2C)nnc1SCC(=O)N1CCN(c2ccccc2)CC1,-6.6,-22.9%,-6.5%[59 µM],-1.5,15.7%,-28.9%
C#CCOCCOCCOCCNc1nc(N2CCN(C(=O)CCCCCCCCCCNC(=O)Cn3cc(CCCCCN)nn3)CC2)nc(N2CCN(C(=O)CCCCCCCCCCNC(=O)[C@@H]([C@H](C)O)n3cc(C)nn3)CC2)n1,-5.8,79.4µM*,22.8%[2.33 µM],-0.8,?,?
O=C(NCc1ccc(F)cc1)c1cc2cccc3c2n1CCS3,.,16.0%,-1.2%[59 µM],.,72.8%,24.8%
COc1ccc2[nH]cc(CCNc3nc(-c4c(C)noc4C)nc4ccccc34)c2c1,.,.,7.2%[0.501 µM],.,.,.
O=C(O)CNS(=O)(=O)c1c(Cl)cccc1Cl,4.3,14.1µM*,4.9%,11.0,18.9%,-1.0%
COc1cccc(C(C[N+](=O)[O-])c2c(C)[nH]n(-c3ccccc3)c2=O)c1 (configuration not stated),-10.0,-31.7%,10µM*,-4.9,-11.5%[57 µM],?
O=c1nc(N2CCCC2)nc(Nc2ccccc2)[nH]1,-13.2,-24.7%,-7.1%[12.7 µM],-1.2,6.2%,3.5%
CS(=O)(=O)Nc1ccccc1C(=O)NCc1ccco1,-4.1,-2.2%,12.6µM*,1.2,47.6%,-1.8%
Cc1ccccc1C(=O)Nc1sc2c(c1C(=O)NCc1ccco1)CCC(C(C)(C)C)C2 (configuration not stated),.,-14.2%,14.1%[59 µM],.,33.7%,8.1%
N#Cc1ccccc1OCCCN1CCC(Cc2ccccc2)CC1,-9.1,4.47µM*,31.6µM*,.,?,?
Nc1ccccc1Sc1ccc(C(=O)c2ccccc2C(=O)O)cc1[N+](=O)[O-],-0.7,?,20µM*,-2.9,1.3%,-34.8%
CCc1ccccc1NC(=O)Nc1nnc(N(CC)c2ccccc2)s1,.,-17.2%,-30.8%[59 µM],.,2.1%,-2.3%
Cn1cccc1C(=O)NCC1COc2ccccc2O1 (configuration not stated),-3.5,-31.0%,50.1µM*,2.7,-8.0%,-31.5%
COc1cc(CN2CCC(C)CC2)ccc1OCc1ccccc1,-4.5,25.1µM*,?,-10.2,?,?
COc1cc(C(=O)N2CCNC(=O)C2CC(=O)Nc2ccc(C)c(C)c2)cc(OC)c1OC (configuration not stated),.,-4.1%,9.2%[59 µM],.,42.2%,-16.8%
COCCn1c(SCC(=O)Nc2ccc(C(F)(F)F)cc2)nc2c([nH]c3ccccc32)c1=O,.,-14.8%,9.8%[59 µM],.,29.3%[57 µM],0.7%
CSc1ccc(CNC(=O)c2cc3cc(S(=O)(=O)N4CCCCC4)ccc3n2C)cc1,.,-8.1%,-31.9%[59 µM],.,19.5%[57 µM],-1.4%
c1ccc(Cn2c(NCc3ccncc3)nc3ccccc32)cc1,2.4,-19.4%,-18.2%,.,66.1%,-16.1%
C(=N\Nc1nc2ccccc2s1)/c1cccs1,-7.8,-29.4%,-6.6%[59 µM],0.0,-2.9%,?
COc1ccccc1NC(=O)CSc1oc(-c2ccc(F)cc2)nc1S(=O)(=O)c1ccc(Br)cc1,.,3.8%,-22.1%[59 µM],.,31.4%,-1.2%
COc1ccc(C2c3cc(OC)c(OC)cc3CC(=O)N2c2cccc(C#N)c2)cc1 (configuration not stated),.,-31.2%,-2.2%[59 µM],.,5.9%,-9.3%
Cc1cn2c(=O)c(S(=O)(=O)Nc3ccc(N4CCOCC4)cc3)c(C)nc2s1,.,0.7%,-30.6%[59 µM],.,45.3%,-16.4%
CC[n+]1ccc(C)c2cc(S(=O)C(F)(F)F)ccc21 (configuration not stated),4.2,-28.9%,?,2.9,-10.6%,-5.3%
SMILES,Six1-Eya2 inh,JMJD2A Tudor,G9a inh,CtBP-E1A blk,HP1b chromo inh,BAZ2B block
Cc1c(C(=O)Nc2ccc(N3CCOCC3)cc2)oc2ccccc12,-11.1,56.2µM*,?,-12.8,1.0%,2.6%
COc1ccc(S(=O)(=O)NCc2ccccn2)cc1NC(=O)c1ccc(Cl)cc1,4.3,3.55µM*,-3.0%,-18.1,-23.6%,-7.2%
C=CCn1c(SCC(=O)O)nnc1-c1cccc(Cl)c1,29.3,3.7%,1.6%[12.7 µM],0.0,54.8%,2.2%
C/C(=N\NC(=O)c1ccn(C)n1)c1cccc(NC(=O)c2ccncc2)c1,-2.5,10µM*,18.4%,0.0,-4.8%,-5.3%
COc1ccc(/C=C2\C(=O)N(c3c(Cl)cc(Cl)cc3Cl)N=C2NC(=O)c2cccc([N+](=O)[O-])c2)cc1,-78.9*,?,3.5%[59 µM],-1.8,?,?
O=C1C=CC(=O)N1c1ccc(OC(F)F)cc1,-9.6,15.8µM*,1.41µM*,3.3,20µM*,?
CC(=O)NC(C)CCc1ccccc1 (configuration not stated),2.0,-7.0%,17.9%[59 µM],-19.1,31.1%,0.0%
O=C(CN1CCCCCC1)Nc1ccccc1,7.6,8.91µM*,3.98µM*,-21.3,?,50.1µM*
Cc1ccc(CN=c2c([N+](=O)[O-])nn(-c3ccc(Cl)cc3)n2O)cc1,-6.9,?,50.1µM*,2.0,?,?
O=C(NNC(=O)c1cc2cc3ccccc3nc2s1)c1cccc(Cl)c1,-0.3,50.1µM*,31.6µM*,-1.1,-25.0%,-38.1%
N#Cc1cccc(S(=O)(=O)N2CCN(S(=O)(=O)c3ccc4c(c3)OCCO4)CC2)c1,.,-7.5%,.,.,9.2%[57 µM],.
COc1ccc(/C=N/Nc2ncccc2[N+](=O)[O-])c(OC)c1,?,50.1µM*,28.2µM*,.,?,39.8µM*
N#CCCN(Cc1ccccc1)C(=S)Nc1ccccc1,-2.6,-26.2%[57.1 µM],4.8%[59 µM],1.1,?,8.6%
Cc1ccc(NCCN(C)C)c2c(=O)c3cc(O)ccc3sc12,?,39.8µM*,.,-67.9*,?,.
CC1CC(C)CN(CCOc2ccccc2-c2ccccc2)C1 (configuration not stated),-3.0,12.6µM*,?,0.5,-26.8%,-36.2%
Clc1ccc(SCCn2ccnc2)cc1,1.9,3.55µM*,31.6µM*,-5.7,?,56.2µM*
CCN(CC)C(=O)C1CCN(CC2CC=CCC2)CC1 (configuration not stated),1.8,6.31µM*,12.6µM*,-3.5,-58.2%,56.2µM*
COc1ccc(-c2cc(C(=O)NC(C)c3ccccc3)c3cc(C(C)C)ccc3n2)cc1 (configuration not stated),.,-24.5%,-2.5%[59 µM],.,5.3%,-0.6%
CC(=O)OCC1=C(C(=O)O)N2C(=O)[C@@H](NC(=O)CSc3ccncc3)[C@H]2SC1,-10.2,17.8µM*,15.8µM*!,-2.8,?,44.7µM*
